Our source for the inhibition values is PubChem BioAssay AID372 (MTDP, 2006).

In all, about 100,000 compounds went through this assay and about 770 (0.77%) were called active. Cut-off read from the data, not from the text of the source: active = inhibition above about 50%; inactive = the rest. Shown is part of a subset that was picked to be rich in actives.

For this assay, the target named is Gag-Pol polyprotein (Human immunodeficiency virus type 1 group M subtype B (isolate HXB2)) (UniProt P04585). Briefly: RNase H inhibition, HIV 1 Gag Pol polyprotein, FRET biochemical assay, screening (AID 372). To be noted: HIV-1 RT RNase H, FRET RNA/DNA substrate fluorescence; at 10 µM; stronger effect = higher value.
For `Nc1nc(CN2C(=O)c3ccccc3C2=O)cs1`, the inhibition (as a rule, the drop in the measured response relative to a control, in per cent) is 2% (inactive).

In the case of `O=C(Cn1cc(/C=C2/C(=O)NC(=S)N(c3ccccc3F)C2=O)c2ccccc21)Nc1ccccc1`, the inhibition was 47% (inactive).

With `Cc1ccccc1N1C(=O)/C(=C\c2ccco2)C(=O)N(c2ccccc2)C1=S`, the inhibition is 49% (inactive).

For the compound `CCOC(=O)C1=C(C)N=c2s/c(=C\c3ccc(-c4cc(Cl)ccc4Cl)o3)c(=O)n2C1c1ccc(OC)cc1` (stereo not drawn), the inhibition is 50% (active).

As for `O=C1NC(=Nc2ccc(F)cc2)S/C1=C/c1cccc(Br)c1`, the inhibition was 40% (inactive). Then `O=C(Nc1ccc(F)cc1F)c1cccc(I)c1`, with 4% (inactive). Then `N#CC1=C(N)OC2=C(C(=O)CC(c3ccccc3)C2)C1c1coc2ccccc2c1=O` (stereo not drawn), with 4% (inactive); and `COc1cc(C=O)ccc1OCCOc1ccc(Cl)cc1`, with 7% (inactive); and `CCc1nnc(NC(=O)CCCOc2ccc(Cl)cc2C)s1`, with 12% (inactive).

For the compound `Cc1cc(NS(=O)(=O)c2ccc(NC(=S)NC(=O)c3ccc(Br)cc3)cc2)no1`, the inhibition is 1% (inactive). As for `O=C(O)C1C2CC=CC2c2cc(Oc3ccccc3)cc3c2N1CC1CC=CC31` (stereo not drawn), the inhibition is 40% (inactive). As to `CCOc1ccc(N(CC(=O)NCCSCc2ccc(C)cc2)S(C)(=O)=O)cc1`, the inhibition was 16% (inactive). For `CCCOc1ccc2ccccc2c1C=C1C(=O)NC(=S)NC1=O` the value was 23% (inactive); for `CCOc1c(Br)cc(/C=C2/C(=O)NN(c3ccc(C)c(C)c3)C2=O)cc1OC`, 22% (inactive). Then `C=CCn1c(-c2nonc2NC(C)=O)nc2ccccc21`, with 42% (inactive). For `Cc1ccc(-c2n[nH]c(=S)n2N=Cc2ccccc2OCC(=O)O)cc1` the value was 12% (inactive); for `Cc1ccc(C(=O)N/N=C/C=C/c2ccc([N+](=O)[O-])cc2)cn1`, 1% (inactive); for `CC(CCC(=O)Nc1ccc(F)cc1)CC(=O)Nc1ccc(F)cc1` (stereo not drawn), 6% (inactive). Regarding `CCc1c(C)sc(NC(=O)C2CCCCC2C(=O)O)c1C(N)=O` (stereo not drawn), the inhibition was 48% (inactive). For `COc1ccc(OCC(=O)Nc2ccc(-c3nc4cc(C)ccc4o3)cc2)cc1` the value was 19% (inactive).

`Cc1cc(C)cc(NC(=O)C(C)N2C(=O)c3ccccc3C2=O)c1` (stereo not drawn): the inhibition was 0% (inactive). Turning to `CCCOC(=O)c1ccc(NC(=S)NC(=O)c2ccc(OCCC)cc2)cc1`, the inhibition is 20% (inactive). For `O=C(O)c1cccc(N2C(=O)c3cccnc3C2=O)c1` the value was 0% (inactive).

Consider `COc1ccc(Br)c(C=Nc2cccc3nsnc23)c1O`, for which the inhibition is 64% (active). Turning to `COc1ccc(/C=C/C(=O)N2c3ccc(C)cc3-c3c(ssc3=S)C2(C)C)cc1OC`, the inhibition is 57% (active). For `O=C(NCCO)C(=O)Nc1ccccc1` the value was 0% (inactive); for `O=C(c1ccc(Cl)cc1)c1ccc(N2CCOCC2)c([N+](=O)[O-])c1`, 16% (inactive); for `O=C(c1c(F)cccc1F)N1CCN(c2cc(N3CCCC3)c(F)cc2[N+](=O)[O-])CC1`, 11% (inactive). For `S=C(NCCc1ccccc1)Nc1ccc(Cl)cc1Cl` the value was 46% (inactive); for `COc1cc(NC(=O)c2ccccc2F)ccc1NC(=O)c1cc2ccccc2o1`, 24% (inactive). For the compound `COc1ccc(C(=O)NC(=S)Nc2ccc3nn(-c4ccc(F)cc4)nc3c2)cc1[N+](=O)[O-]`, the inhibition is 38% (inactive). For `COc1ccc([N+](=O)[O-])cc1N(CC(O)CN1CCCCC1)S(=O)(=O)c1ccc(C)cc1` (stereo not drawn) the value was 12% (inactive). As to `Cc1ccccc1-n1c(O)c(/C=C2\C=CC=N2)c(=O)[nH]c1=O`, the inhibition is 1% (inactive). For `Cc1cc(C)n(S(=O)(=O)c2ccc(Cl)c(Cl)c2Cl)n1` the value was 23% (inactive).

For `COc1ccccc1NC(=O)Cc1ccc(F)cc1F`, the inhibition was 0% (inactive). For `O=C1/C(=C\c2ccc(O)c(O)c2)SC(=S)N1c1ccc(F)cc1` the value was 74% (active); for `COc1cc(/C=C2\SC(=S)N(Nc3ccccc3)C2=O)ccc1O`, 37% (inactive).

Regarding `Oc1[nH]c2ccc(Br)cc2c1N=Nc1ccc2ccccc2n1`, the inhibition was 52% (active).

Consider `COc1ccc(N(CC(=O)NCCSCc2ccccc2Cl)S(C)(=O)=O)cc1`, for which the inhibition is 22% (inactive). For `COc1ccc(/C=C(\C#N)c2nc(-c3ccc(OC)c(OC)c3)cs2)cc1O` the value was 25% (inactive); for `Cc1ccnc(NC(=O)c2ccc(OCC(C)C)cc2)c1`, 0% (inactive); for `CCCCn1c(/N=C/c2nc3ccccc3n2C)nc2ccccc21`, 5% (inactive). For `Cc1ccc2nc(-c3ccc(C)c(NC(=S)NC(=O)c4cccc(F)c4)c3)oc2c1` the value was 52% (active).

Consider `O=C(N/N=C/c1ccc2ccccc2c1)c1ccc(O)c(O)c1`, for which the inhibition is 73% (active).

As for `O=C(Nc1ccc2ccccc2c1)C1CCCCC1`, the inhibition is 2% (inactive). For the compound `O=C(NC(=S)Nc1ccc(-c2nc3ncccc3o2)cc1)c1cccc(Cl)c1`, the inhibition is 59% (active). As to `CCOC(=O)c1ccc(-c2ccc(/C=C3/C(=O)NC(=O)N(Cc4ccco4)C3=O)o2)cc1`, the inhibition is 34% (inactive). In the case of `COc1ccccc1CC(=O)Nc1ccc(Br)c(C)c1`, the inhibition was 59% (active). As to `CC(=O)NC(NC(=S)Nc1sc2c(c1C#N)CCCC2)C(Cl)(Cl)Cl` (stereo not drawn), the inhibition is 20% (inactive).

Turning to `Cc1ccc(N(CC(=O)O)S(C)(=O)=O)cc1C`, the inhibition was 0% (inactive).

With `CC(C)c1ccc(OCC(=O)Nc2ncc(S(=O)(=O)c3ccc([N+](=O)[O-])cc3)s2)cc1`, the inhibition is 58% (active). Consider `COc1cc(C(=S)N2CCC(C)CC2)ccc1O`, for which the inhibition was 7% (inactive). For `COc1ccc(CCNC(=O)c2ccc(C#Cc3ccccc3)cc2)cc1OC` the value was 8% (inactive). Then `Clc1ccc(C2C=C(c3cccs3)Nc3nnnn32)cc1` (stereo not drawn), with 3% (inactive); and `CC1=C(C(=O)OCCOc2ccccc2)C(c2ccc(O)cc2)C2=C(CC(c3ccccc3)CC2=O)N1` (stereo not drawn), with 9% (inactive); and `CCOc1ccc(C(=O)NC(=S)Nc2ccc(-c3nc4ccc(C)cc4o3)cc2)cc1Cl`, with 56% (active). In the case of `CCOc1cc(C(=O)Nc2ccc(-c3nc4ccc(C)cc4o3)cc2)cc(OCC)c1OCC`, the inhibition is 10% (inactive).

`COc1ccccc1C(=O)NC(=S)Nc1cc([N+](=O)[O-])ccc1Cl`: the inhibition is 6% (inactive). Turning to `CCOc1ccccc1N(CC(=O)N/N=C(\C)c1cccc(Br)c1)S(C)(=O)=O`, the inhibition is 66% (active). For `CC(Nc1cc(N2CCN(C)CC2)ccc1[N+](=O)[O-])c1ccc(Br)cc1` (stereo not drawn), the inhibition was 9% (inactive). For `Brc1cccc(-c2nc(-c3cccnc3)no2)c1` the value was 28% (inactive). On to `COc1ccc(C(=O)NC(=S)Nc2ccc(-c3nc4ccc(C)cc4o3)cc2)cc1`, for which the inhibition was 12% (inactive). Then `COc1ccc(OC)c(N2C(=O)NC(=O)C(=Cc3cccs3)C2=O)c1`, with 1% (inactive). Turning to `Clc1ccccc1-c1nc(-c2cccnc2)no1`, the inhibition is 20% (inactive). Take `CCOc1ccc(N(CC(=O)Nc2cccc(Br)c2)S(C)(=O)=O)cc1`: the inhibition is 12% (inactive).

In the case of `Cc1ccccc1C(=O)NC(=S)Nc1ccc2c3c(cccc13)CC2`, the inhibition is 21% (inactive). Then `CN(c1ccc(C(=O)N2CCCC2)cc1)S(=O)(=O)c1ccccc1`, with 5% (inactive); and `CC1=NN(c2ccc(S(N)(=O)=O)cc2)C(=O)/C1=C\c1ccc(-c2ccc(Cl)c([N+](=O)[O-])c2)o1`, with 80% (active); and `O=C(Nc1ccc(Cl)cc1Cl)c1ccccc1Cl`, with 3% (inactive).

Regarding `O=[N+]([O-])c1ccc(N/N=C/c2cc(Br)c(O)c(Br)c2)cc1`, the inhibition was 24% (inactive). On to `CCCN1CCC(NCCc2ccc(F)cc2)CC1`, for which the inhibition was 1% (inactive). For `CC1=C(C(=O)OC2CCCC2)C(c2ccccc2Cl)NC(=O)N1C` (stereo not drawn) the value was 5% (inactive); for `Cc1cc(C)cc(-n2c(C)cc(/C=N/NC(=O)c3cccnc3)c2C)c1`, 13% (inactive). For `COc1ccc(/C=C\C(=O)Nc2ccc3oc(-c4cccnc4)nc3c2)cc1` the value was 7% (inactive); for `C=CCn1cc(/C=c2\sc3n(c2=O)C(c2ccc(SC)cc2)C(C(=O)OCC)=C(C)N=3)c2ccccc21` (stereo not drawn), 24% (inactive); for `Cc1nc2ccccc2n1C(=O)c1ccc([N+](=O)[O-])cc1`, 0% (inactive). For the compound `Nc1ccc(/C=C2/SC(=S)NC2=O)cc1`, the inhibition was 4% (inactive). Turning to `NN1C(=O)c2ccc3c4c(ccc(c24)C1=O)CC3`, the inhibition is 0% (inactive). Then `O=[N+]([O-])c1ccc(N2CCN(S(=O)(=O)c3ccc4ccccc4c3)CC2)cc1N1CCCC1`, with 5% (inactive). Turning to `COc1ccc(-c2nc3cc(NC(=S)NC(=O)c4ccccc4OC)ccc3o2)cc1Cl`, the inhibition was 13% (inactive). Then `Cc1cc(C)n(-c2ccc(N3CCOCC3)nn2)n1`, with 11% (inactive).

Turning to `COc1ccc(Cc2cnc(NC(=O)c3ccccc3Cl)s2)cc1`, the inhibition is 11% (inactive). For `CC(=O)C1C(=O)c2cc([N+](=O)[O-])ccc2C1=Nc1ccc(Br)cc1` (stereo not drawn) the value was 6% (inactive); for `O=C1NC(=S)S/C1=C\c1cn(Cc2ccc(Cl)cc2)c2ccccc12`, 31% (inactive). Turning to `O=C(Nc1nc2ccc3ccccc3c2s1)c1ccc(Cl)cc1`, the inhibition was 54% (active). In the case of `Cc1ccc(O)c(/C=N/n2c(-c3ccccc3)n[nH]c2=S)c1`, the inhibition is 13% (inactive).

In the case of `COc1ccc(OCCOc2cccc(/C=C3\SC(=S)NC3=O)c2)cc1`, the inhibition is 18% (inactive). For `Cc1cc(=O)oc2cc(OCC(=O)c3ccc(Cl)cc3)ccc12` the value was 19% (inactive); for `Cc1ccccc1N=C(NOCc1ccc(Cl)cc1Cl)c1nonc1N`, 13% (inactive).

As to `Cc1ccccc1-c1nc2cc(NC(=O)c3ccc(-c4ccccc4[N+](=O)[O-])o3)ccc2o1`, the inhibition was 37% (inactive). With `COC(=O)Cn1cc(/C=C2\C(=O)NC(=S)N(c3cccc(Cl)c3)C2=O)c2ccccc21`, the inhibition is 4% (inactive). Regarding `COc1cc(S(=O)(=O)Oc2ccc(OCc3ccccc3)cc2)ccc1Cl`, the inhibition is 5% (inactive).

As to `COc1ccc(C(=O)NC(=S)Nc2ccc(-c3nc4ccccc4[nH]3)cc2)cc1[N+](=O)[O-]`, the inhibition is 60% (active). Then `Cc1ccc(C(=O)NC(=S)Nc2ccc(Cl)c(-c3nc4ccc(C)cc4o3)c2)cc1`, with 15% (inactive); and `O=C(N/N=C/c1c[nH]c2ccccc12)c1cc(O)cc(O)c1`, with 8% (inactive); and `Nc1ccc[n+](CC(=O)c2ccccc2)c1`, with 2% (inactive). For `O=C(Nc1ccc(-c2nc3ccccc3o2)cc1)c1ccc2ccccc2c1` the value was 43% (inactive); for `O=C(N/N=C/c1ccc2ccccc2c1)c1ccccc1O`, 14% (inactive).
